# Source: PubChem BioAssay
# JMJD2A Tudor: inhibitors of human JMJD2A Tudor domain; O75164; AlphaScreen JMJD2A-Tudor / H3K4me3 peptide binding; 390,000 tested, 4.4% active; Potency, µM (titrated, usually from 114 µM), for the others: top-dose activity change, negative = inhibition, usual class: inhibitors; note: % is set by controls: 0 for no effect and ±100 for the full control effect; nearly all actives have a fitted effect of over 50% in size
# Sfp inh: Sfp phosphopantetheinyl transferase inhibition | Biochemical Sfp PPTase activity, qHTS | AID 1490 | 310,000 tested, 3.5% active | Q9F4F7 | Potency, µM, without a hit: largest response in the series, negative = inhibition, hits mostly inhibitors;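 note: the enzyme is Sfp with the accession as filed and its product quenches rhodamine fluorescence; 0% = enzyme reaction without inhibitor and -100% = no enzyme wells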
#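 Fluorescence-quenching assay: 15 nM Sfp-PPTase preincubated 15 min at room temperature with compound, then 5 uM rhodamine-CoA and 12.5 uM BHQ-2-labelled YbbR peptide added. Fluorescence (ex 525/em 598 nm) read at start and after 30 min; difference gives rate.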
# L3MBTL1 inh: blocks human L3MBTL1 | Potency, µM (series often up to 57.1 µM), for inactives: at the highest dose activity, negative = inhibition, actives largely listed as inhibitors | Q9Y468 | 230,000 tested, 0.66% active | AlphaScreen L3MBTL1–H3K9me1 peptide binding; note: % is set by controls: 0 for no effect and ±100 for the full control effect; nearly all actives have a fitted effect of over 60% in size
#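 AlphaScreen assay: L3MBTL1 (50 nM final) was preincubated 30 min at room temperature with biotinylated H3(1-15)K9me1 peptide (75 nM final), then 30 min with library compounds; streptavidin donor and nickel chelate acceptor beads (10 ug/mL final) added, 30 min dark.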
# HP1b binding inh: inhibitors of HP1-beta chromodomain binding to methylated histone tails. AlphaScreen HP1-beta / biotin-H3K9me3 peptide binding. P83916. Potency, µM (top dose mostly 114 µM), inactives show at the highest dose activity change, negative = inhibition, most hits filed as inhibitors. 390,000 tested, 0.56% active; note: nearly all actives have a fitted effect of over 70% in size
#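 HP1-beta protein (50 nM final) preincubated 30 min at room temperature with biotinylated H3(1-18)K9me3 peptide (50 nM) in PBS pH 7.4, 0.01% Tween-20, then compound added for 30 min. AlphaScreen streptavidin donor/nickel chelate acceptor beads (10 ug/mL final), 30 min dark, luminescence read.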
# BAZ2B block: BAZ2B (human) inhibition; AlphaScreen BAZ2B-H3K14Ac peptide displacement; Q9UIF8; Potency, µM (top dose mostly 114 µM), without a hit: top-dose activity change, negative = inhibition, actives largely listed as inhibitors; 360,000 tested, 4.4% active; AID 504333; note: % is set by controls: 0 for no effect and ±100 for the full control effect; nearly all actives have a fitted effect of over 60% in size
# Target sequence (Q9UIF8 whole entry, looked up): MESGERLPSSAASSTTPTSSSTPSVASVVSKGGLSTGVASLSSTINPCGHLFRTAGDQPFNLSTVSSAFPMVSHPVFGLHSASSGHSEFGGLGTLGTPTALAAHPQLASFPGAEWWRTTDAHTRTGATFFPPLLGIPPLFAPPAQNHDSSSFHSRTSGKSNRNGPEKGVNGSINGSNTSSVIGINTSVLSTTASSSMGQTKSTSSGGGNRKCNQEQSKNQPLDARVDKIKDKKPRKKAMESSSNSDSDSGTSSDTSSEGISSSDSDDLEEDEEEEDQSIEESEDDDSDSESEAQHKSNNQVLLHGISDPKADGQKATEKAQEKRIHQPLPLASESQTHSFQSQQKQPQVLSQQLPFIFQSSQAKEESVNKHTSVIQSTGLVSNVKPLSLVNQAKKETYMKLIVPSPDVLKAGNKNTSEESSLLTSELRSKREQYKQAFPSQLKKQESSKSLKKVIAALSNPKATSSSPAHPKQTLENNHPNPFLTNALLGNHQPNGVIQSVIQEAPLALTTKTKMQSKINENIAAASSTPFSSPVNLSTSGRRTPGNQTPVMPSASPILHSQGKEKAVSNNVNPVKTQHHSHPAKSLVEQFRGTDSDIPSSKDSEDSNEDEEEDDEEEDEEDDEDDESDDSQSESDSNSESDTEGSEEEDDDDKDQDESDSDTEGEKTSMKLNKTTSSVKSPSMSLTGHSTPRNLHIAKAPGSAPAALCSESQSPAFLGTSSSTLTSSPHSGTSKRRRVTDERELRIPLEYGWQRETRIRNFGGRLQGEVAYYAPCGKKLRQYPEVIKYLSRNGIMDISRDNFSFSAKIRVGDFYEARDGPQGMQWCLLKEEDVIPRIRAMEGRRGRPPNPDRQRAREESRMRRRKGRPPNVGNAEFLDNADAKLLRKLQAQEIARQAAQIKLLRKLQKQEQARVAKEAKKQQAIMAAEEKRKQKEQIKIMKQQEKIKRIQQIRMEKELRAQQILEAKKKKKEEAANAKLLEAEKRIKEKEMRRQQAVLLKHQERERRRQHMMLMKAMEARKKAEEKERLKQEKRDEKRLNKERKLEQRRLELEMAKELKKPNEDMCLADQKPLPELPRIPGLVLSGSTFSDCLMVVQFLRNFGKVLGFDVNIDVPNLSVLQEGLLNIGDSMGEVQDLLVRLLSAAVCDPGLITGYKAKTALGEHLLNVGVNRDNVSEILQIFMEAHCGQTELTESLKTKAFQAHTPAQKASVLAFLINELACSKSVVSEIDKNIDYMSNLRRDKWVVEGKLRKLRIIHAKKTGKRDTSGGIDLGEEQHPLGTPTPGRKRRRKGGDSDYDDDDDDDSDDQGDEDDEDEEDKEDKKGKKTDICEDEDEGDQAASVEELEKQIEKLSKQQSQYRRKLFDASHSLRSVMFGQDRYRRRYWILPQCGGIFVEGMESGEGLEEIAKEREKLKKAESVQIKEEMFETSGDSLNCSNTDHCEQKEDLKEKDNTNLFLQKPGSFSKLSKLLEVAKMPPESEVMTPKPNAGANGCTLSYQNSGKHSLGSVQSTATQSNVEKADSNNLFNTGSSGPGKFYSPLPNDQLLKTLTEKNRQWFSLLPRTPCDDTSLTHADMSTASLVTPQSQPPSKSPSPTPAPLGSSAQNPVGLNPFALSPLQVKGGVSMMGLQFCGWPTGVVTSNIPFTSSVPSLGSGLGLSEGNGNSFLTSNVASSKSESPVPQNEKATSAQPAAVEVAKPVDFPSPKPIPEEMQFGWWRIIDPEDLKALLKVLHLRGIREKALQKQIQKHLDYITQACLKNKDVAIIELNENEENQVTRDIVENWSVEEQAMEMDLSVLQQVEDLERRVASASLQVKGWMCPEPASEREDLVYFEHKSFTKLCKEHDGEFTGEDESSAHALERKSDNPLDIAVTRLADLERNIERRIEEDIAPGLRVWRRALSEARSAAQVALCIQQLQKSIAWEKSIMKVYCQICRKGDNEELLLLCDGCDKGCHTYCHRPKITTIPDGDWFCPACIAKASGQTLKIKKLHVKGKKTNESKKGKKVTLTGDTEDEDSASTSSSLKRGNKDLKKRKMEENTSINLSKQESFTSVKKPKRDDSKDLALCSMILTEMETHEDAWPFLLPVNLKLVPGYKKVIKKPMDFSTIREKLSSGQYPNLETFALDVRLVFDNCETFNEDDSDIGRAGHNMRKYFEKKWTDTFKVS
#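 BAZ2B (50 nM) with biotin-H3(5-23)K14Ac peptide (50 nM) in PBS pH 7.4, 0.01% Tween-20, preformed 30 min, then compound 30 min at room temperature; top concentration 110uM. AlphaScreen streptavidin donor/nickel chelate acceptor beads (10 ug/mL final), 20 min dark, signal read.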
# G9a block: blocks human histone lysine methyltransferase G9a; Q96KQ7; G9a H3K9 monomethylation, AlphaScreen, 2 h; Potency, µM (doses to about 102 µM), for the others: top-dose activity, negative = inhibition, most hits filed as inhibitors; 350,000 tested, 8.8% active; note: % is set by controls: 0 for no effect and ±100 for the full control effect; nearly all actives have a fitted effect of over 75% in size
#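 G9a (20 nM) was preincubated 15 min with compound, then reacted 2 h at room temperature with 500 nM biotin-H3K9 peptide and 20 µM SAM. Monomethyl-H3K9 detected by AlphaScreen using anti-H3K9me1 antibody.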
# * = called active by the depositor; ? = inconclusive; nt = no result shown; [ ] = another dose, or the depositor's remark. A selection: hits, their analogues and other compounds. The true share with any hit is near 12%. Calls come from the whole dose curve; as a rule, active = well fitted curve in the direction sought with a large enough effect; inconclusive = small, poorly fitted or top-dose-only effect, or another doubt; inactive = no such curve, though single readings can be large; an effect the other way counts as inactive or inconclusive. Potency is the fitted concentration of half-maximal effect.
SMILES,JMJD2A Tudor,Sfp inh,L3MBTL1 inh,HP1b binding inh,BAZ2B block,G9a block
COCCNC(=O)C(c1ccc(Cl)cc1)N(CCOC)C(=O)CCC(=O)Nc1nccs1 (configuration not stated),-12.0%,5.7%,0.9%,42.6%,-9.6%,nt
CCc1nn2cc(C(=O)c3cc(Cl)ccc3O)cnc2c1-c1ccc(F)cc1,50.1µM*,-5.4%,-16.7%,?,?,44.7µM*
COc1ccc(/C=C/c2nc(S(=O)(=O)c3ccccc3)c(NCCCN(C)C)o2)cc1OC,-8.2%,1.8%,nt,63.4%,-6.4%,79.4µM*
COc1cccc(Nc2nc(-c3sc(NC(=O)c4ccco4)nc3C)cs2)c1,?,-13.3%,-4.1%,-31.8%,?,39.8µM*
Cc1ccc(-c2cc(C)nc3ncnn23)cc1,7.1%,13.9%,0.8%,37.2%,-0.8%,4.6%
Cc1ccccc1-n1c2nc(=O)[nH]c(=O)c-2cc2c(Cl)cccc21,-12.4%,nt,nt,38.3%,-1.7%,10.0%[59 µM]
C[C@@H]1C(=O)O[C@H]2C[C@@]34[C@H]5C[C@@H](C(C)(C)C)[C@]36[C@H](OC(=O)[C@H]6O)O[C@]4(C(=O)O5)[C@]21O,nt,5.1%,nt,nt,nt,nt
COc1ccc(C(C)=O)cc1Cn1nnc(-c2ccccc2Br)n1,-6.2%,8.1%,nt,28.2%,56.2µM*,4.2%
O=C1CCc2cc(S(=O)(=O)Nc3cccnc3)ccc2N1,-13.6%,nt,nt,nt,nt,nt
CCCCCOc1ccccc1CN1C(=O)C(=O)c2cc(C)ccc21,17.8µM*,nt,nt,?,6.31µM*,8.91µM*
Cc1cc(C)c(NS(=O)(=O)c2ccccc2)c(C)c1NS(=O)(=O)c1ccccc1,-23.4%,nt,nt,4.8%[57 µM],nt,nt
O=C(CCc1c[nH]c2ccccc12)Nc1ncccc1O,-35.9%,21.8%,nt,28.4%,56.2µM*,?
COc1ccc(C(=O)N[C@H](C(=O)N2CCN(c3ccccc3F)CC2)C(C)C)cc1,-7.0%,0.5%,3.2%,25.9%,-5.9%,15.5%
NC(=O)N1c2ccccc2C=Cc2ccccc21,-23.4%,24.3%,5.9%,13.7%,-4.9%,-0.8%[59 µM]
CCCC(=O)Oc1c(Sc2ccc(Cl)cc2)c(C)nn1-c1ccccc1,-34.8%,nt,nt,12.8%,3.3%,3.98µM*
C=CCOc1ccc(C(=O)N(Cc2ccc(N(C)C)cc2)C2CCS(=O)(=O)C2)cc1 (configuration not stated),?,-7.1%,?,-20.6%,?,50.1µM*
COc1ccc(S(=O)(=O)N2CCC(C(=O)NCC(=O)Nc3c(C)cccc3C)CC2)cc1OC,-5.3%,nt,nt,4.3%,nt,nt
CCc1ccc(C(=O)NNC(=S)Nc2ccc(S(N)(=O)=O)cc2)s1,-2.3%[11.4 µM],21.1%,nt,15.4%,-2.4%,7.94µM*
Cn1c(CNS(=O)(=O)c2ccc(F)cc2)n[nH]c1=S,11.2µM*,-20.5%,4.2%,33.6%,-2.0%,?
[O-][n+]1ccccc1SSc1cccc[n+]1[O-],nt,0.708µM*,nt,nt,nt,1.26µM*
O=C(N/N=C/c1cccc(O)c1)c1cc(C2CC2)nc2ccccc12,-10.0%,21.0%,nt,31.7%,-15.3%,7.4%
O=C(c1ccc2c(=O)n(Cc3ccc(Cl)cc3)c(=S)[nH]c2c1)N1CCCC1,-7.6%,11.4%,nt,34.7%,-16.1%,30.9%[59 µM]
CC1CCN(CC(=O)N2c3ccccc3CC2C)CC1 (configuration not stated),-3.6%,9.3%,9.8%,27.5%,-3.5%,-3.7%
NS(=O)(=O)c1ccc(NC(=O)c2c(Cl)cccc2Cl)cc1,28.2µM*,3.8%,3.2%,-6.8%,4.9%,1.4%[0.501 µM]
CCCNC(=O)CN1C(=O)COc2ccc(S(=O)(=O)N3CCC(C)CC3)cc21,7.9%,nt,nt,33.6%,2.9%,-0.3%[59 µM]
SMILES,JMJD2A Tudor,Sfp inh,L3MBTL1 inh,HP1b binding inh,BAZ2B block,G9a block
CSc1oc(-c2ccco2)nc1S(=O)(=O)c1ccc(C)cc1,-12.1%,-13.0%,nt,12.9%,-4.2%,28.2µM*
O=C(c1cccs1)N1CCCC(c2nc3c(nnn3Cc3c(Cl)cccc3Cl)c(=O)[nH]2)C1 (configuration not stated),-22.8%,-5.3%,nt,2.8%,-23.6%,7.5%
COCCCNC(=O)C[C@H]1C[C@H](C(=O)N2CCCCC2)[C@@]2(CCc3ccccc3)c3[nH]c4cc(-c5ccco5)ccc4c3CCN2C1=O,44.7µM*,nt,-14.2%,?,nt,nt
O=C1/C(=C\c2c(NCCOCCO)nc3ccccn3c2=O)SC(=S)N1Cc1ccco1,-22.6%,39.8µM*,-1.7%,-2.5%,?,39.8µM*
CC(NC1=CC(=O)c2cccnc2C1=O)C(O)c1ccccc1 (configuration not stated),56.2µM*,nt,nt,-17.5%,nt,nt
Cc1ccc(-c2csc3ncnc(NCCN4CCOCC4)c23)cc1,-8.2%,3.4%,-4.0%,32.3%,-26.4%,nt
Cc1cccc(C)c1NC(=O)CNC(=O)CCC(=O)c1cccs1,-22.9%,8.2%,4.7%,17.7%,-5.3%,-4.6%[59 µM]
COCCN(CC(=O)NC1CCCCC1)C(=O)/C=C/C(=O)c1ccc(OC)cc1O,-21.6%[57.1 µM],-0.3%,6.4%,-35.5%,-1.8%,nt
Cc1nn(C)c2c1c(C(F)(F)F)cc(=O)n2CC(=O)N1CCCCC1C (configuration not stated),-17.3%,nt,nt,-12.4%,-3.4%,9.9%[59 µM]
CCc1ccc(O)c(N=Cc2cccc(C)c2O)c1,?,-19.6%,-1.3%,-3.3%,-34.5%,2.51µM*
Cc1ccc(C)c(SCC(=O)Nc2cc(C)nn2-c2ccc(F)cc2)c1,nt,21.7%,7.0%,nt,6.8%,11.2µM*
Cn1cccc1C(=S)N1CCOCC1,-10.5%,-26.7%,-7.9%,-15.1%,9.0%,?
C=C1/C(=C\C=C2/CCC[C@]3(C)C([C@H](C)CCCC(C)(C)O)CC[C@@H]23)C[C@@H](O)C[C@@H]1O (some centres not stated),nt,5.2%,nt,nt,nt,-2.8%[59 µM]
COc1ccc(Nc2cc(C(=O)NCCCN3CCN(c4ccc(OC)cc4)CC3)c3ccccc3n2)cc1,22.4µM*,nt,nt,?,14.1µM*,11.2µM*
Cc1cc(C(=O)NP(=O)(N2CCOCC2)N2CCOCC2)c(C)n1-c1ccc(N(C)C)cc1,?,-17.5%,-8.4%,-11.8%,?,22.4µM*
Cc1ccc(C)c(N2C(=O)N(Cc3cc(=O)n4ccccc4n3)c3ccccc3S2(=O)=O)c1,-5.3%,nt,nt,18.8%,-7.1%,0.2%[59 µM]
C[C@@H](O)[C@@H]1C(=O)N2C(C(=O)O)=C([C@H]3CCCO3)S[C@H]12,nt,79.4µM*,nt,nt,nt,1.5%[12.7 µM]
